HIV RNase H inh-1: HIV-1 RT RNase H inhibitors, primary screen, biochemical, fluorescence. RT-RNase H RNA/DNA duplex cleavage. 1.9% of 65,000 active. inhibition, % at 10 µM. Gag-Pol polyprotein (Human immunodeficiency virus type 1 group M subtype B (isolate …; in the data active = inhibition above about 50%
HIV RNase H inh-2: HIV-1 RT RNase H inhibitors, retest, confirmation, biochemical. shares compounds with HIV RNase H inh-1. Recombinant RT RNase H, fluorescent RNA/DNA duplex cleavage. inhibition, % at 10 µM. 39% of 1,000 active. AID 651, 2007; in the data active = inhibition above about 48%; inconclusive = no clear call, values can overlap the other calls
An asterisk follows results filed as active; ? = inconclusive. This is one part of a sample in which hits are shown more often than they occur.

SMILES	HIV RNase H inh-1	others
CCSc1nnc(NC(=O)c2ccccn2)s1	3
Cc1ccc(S(=O)(=O)N2CCCC2C(=O)OCc2ccco2)cc1 (centres undefined)	-4
COc1ccc(C2C=C(c3ccc(Cl)cc3)Nc3nc(NC(C)=O)nn32)cc1 (centres undefined)	56*	HIV RNase H inh-2=11
Cc1cc(NC(=O)CSc2ccc(-c3nc4cc(C)c(C)cc4[nH]3)cn2)no1	70*	HIV RNase H inh-2=72*
CC(NC(=O)NCc1cccnc1)(C(F)(F)F)C(F)(F)F	-14
N#Cc1cn(-c2ccccc2)nc1-c1ccccc1	-9
O=C(CP(=O)(c1ccccc1)c1ccccc1)Nn1cnnc1	-9
CCOC(=O)c1cc2c(=O)n3cccc(C)c3nc2n(C)c1=N	-20
COc1ccc(-n2nc3c(c2NC(=O)c2c(-c4ccccc4Cl)noc2C)CS(=O)(=O)C3)cc1	-2
Cc1sc2nc(SCC(=O)NCc3ccco3)n(CCc3ccccc3)c(=O)c2c1C	82*	HIV RNase H inh-2=59*
Cn1c(=O)c2cc(S(=O)(=O)N3CCOCC3)ccc2n(C)c1=O	-11
CCOc1cc(C2CC(=O)NC(SCC)=C2C#N)ccc1O (centres undefined)	-13
Cc1ccc2c(CC(=O)NC3=NCCS3)coc2c1	-80
COCCOC(=O)C1=C(C)N=C2SCCC(=O)N2C1c1cc(Br)ccc1OC (centres undefined)	3
COc1cc(C(c2sc3nc(C)nn3c2O)N2CCc3ccccc3C2)cc(OC)c1OC (centres undefined)	24
COc1ccc(-c2nn3c(C4CCCCC4)nnc3s2)cc1OC	37
COC(=O)c1cnn2c(C(F)(F)F)cc(-c3ccc(F)cc3)nc12	-4
CC(O)Cn1cnc2c1c(=O)n(C)c(=O)n2C (centres undefined)	-2
CCc1nnc(NC(=O)CSc2nnc(CNc3ccc(Cl)cc3)o2)s1	-1
CC(=O)c1cc(C(=O)Nc2ccccc2C(=O)O)oc1C	4
CC(C)Cn1c(=O)c(C(=O)Nc2ccncc2)c(O)c2ccccc21	71*	HIV RNase H inh-2=47
Cc1[nH]c(=O)[nH]c(=O)c1S(=O)(=O)N1c2ccc(F)cc2CCC1C (centres undefined)	-2
Cc1cccc(-c2nnc(SCc3cc(=O)[nH]c4ccccc34)n2C)c1	9
Cc1nn(-c2ccccc2)c2sc(C(=O)N3CCCCC3)cc12	-3
COc1ccc(Cn2nnnc2C(c2ccc(C)cc2)N2CCN(C3CCCC3)CC2)cc1 (centres undefined)	3
SMILES	HIV RNase H inh-1	others
CCOC(=O)CSC(C)C(=O)Nc1nnc(C(C)C)s1 (centres undefined)	-5
O=S(=O)(Nc1ccc2c(c1)OCO2)c1ccc(Br)s1	13
CCOc1ccc(C2SCC(=O)Nc3c2c(=O)[nH]n3C2CCCCCC2)cc1 (centres undefined)	58*	HIV RNase H inh-2=4
Cc1cccc(CCNC(=O)c2nnc(Cc3ccc(Cl)cc3)o2)c1	-1
Cc1ccc(-c2nc(CSCC(=O)NCc3cccnc3)c(C)o2)cc1	-7
COc1ccc(OC)c(C2CC(=O)Nc3cc(OC)c(OC)c(OC)c32)c1 (centres undefined)	6
CC(=O)c1sc(N2C(=O)c3oc4ccccc4c(=O)c3C2c2ccc(C)o2)nc1C (centres undefined)	71*	HIV RNase H inh-2=?
CCOCCCNC(=O)C(NC(=O)C1CCC(=O)N1)c1ccc(C)cc1 (centres undefined)	-4
NC(=O)C1CCN(S(=O)(=O)c2cccc(S(=O)(=O)N3CCCCC3)c2)CC1	-2
O=C(CCN1C(=O)C2C3C=CC(C3)C2C1=O)NC1CCCc2ccccc21 (centres undefined)	-1
FC(F)C(F)(F)C(F)(F)C(F)(F)c1cc(-c2ccccc2)n[nH]1	-18
COCCOc1ccc(C(F)(F)F)cc1Nc1nc2ccccc2o1	56*	HIV RNase H inh-2=47
O=C(N1CCOCC1)N1CCC(n2nnc3cc(F)ccc32)CC1	84*	HIV RNase H inh-2=34
Cn1c(=O)c2c(nc(CN3CCOCC3)n2CC(O)CO)n(C)c1=O (centres undefined)	0
Nn1c(SCC(=O)Nc2ccc3c(c2)OCO3)nnc1-c1ccncc1	11
COc1ccc(Cn2nnnc2C(c2ccccc2Cl)N2CCN(C)CC2)cc1 (centres undefined)	-10
O=C1Nc2cc3c(cc2Sc2ccccc21)OCCO3	-40
C=CCSc1nnc(-c2c[nH]c3ccccc23)n1CC	-2
O=C(NCc1cccnc1)C1c2ccccc2C(=O)N1Cc1ccco1 (centres undefined)	15
O=C1OC(Nc2ccc(Br)cn2)c2ccccc21 (centres undefined)	1
CC(C)Oc1ccc(C2CC(=O)NC3=C2C(=O)CCC3)cc1 (centres undefined)	-8
C1=CC2c3ccccc3NC(c3ccncc3)C2C1 (centres undefined)	3
N[C@@H](C(=O)N[C@@H]1C(=O)N2C(C(=O)O)=C(Cl)CS[C@H]12)c1ccccc1	59*	HIV RNase H inh-2=33
CC1CCC(NC(=O)CN2C(=O)C3CCCN3c3ncc(Cl)cc32)CC1 (centres undefined)	13
COc1cc(CO)cc(Br)c1OCc1cccnc1	-13
SMILES	HIV RNase H inh-1	others
O=c1[nH]c2cc3c(cc2cc1CN(CC1CCCO1)S(=O)(=O)c1ccccc1)OCCO3 (centres undefined)	-9
c1ccc(-n2c(-c3ccco3)nnc2N2CCOCC2)cc1	-7
CC1CCN(C(=O)CSc2nncn2-c2ccccn2)CC1	76*	HIV RNase H inh-2=37
Cc1ccc2cc(CCNC(=O)c3ccco3)c(=O)[nH]c2c1	2
COCCCNC(=O)C12CCC(C)(C(=O)C1)C2(C)C (centres undefined)	1
Cc1ccc(-c2cc(C(=O)NCc3ccco3)c3ccccc3n2)o1	-19
CSc1nc(NCc2ccco2)c2c3c(sc2n1)CN(C)CC3	-5
Cc1cnc(C(=O)Nc2ccccc2-c2ccc(C)o2)cn1	-12
CCc1nnc(NC(=O)C(C)Sc2ccccc2)s1 (centres undefined)	3
CCC(C)Nc1nc(SC(C(C)=O)C(C)=O)nc(N(C)C)n1 (centres undefined)	-7
S=C(c1ccc(-c2cccc(Cl)c2)o1)N1CCOCC1	85*	HIV RNase H inh-2=1
Cc1nc2ccccn2c1/C(O)=C1\C(=O)C(=O)N(CCCN(C)C)C1c1ccc(F)cc1 (centres undefined)	0
c1ccc2[nH]c(SN3CCOCC3)nc2c1	91*	HIV RNase H inh-2=66*
c1ccc(-c2nnc3sc(Cc4cccs4)nn23)cc1	0
CCOC(=O)C1=C(C)N=c2s/c(=C\c3ccncc3)c(=O)n2C1c1ccc2c(c1)OCO2 (centres undefined)	20
CCOc1ccccc1C1C(C#N)=C(N)SC(N)=C1C#N	-5
Cc1nc2ccccc2n1CCC(=O)Nc1cccc(F)c1	-10
Cc1nc(-c2cccc(S(=O)(=O)N3CCOCC3)c2)cs1	78*	HIV RNase H inh-2=58*
O=C(CSC1=NCCS1)N1CCc2ccccc21	-27
